Activity calls are given as the source filed them.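 How the source made its calls: active means mean z-score across replicates of 1.96 or higher in either the MELAS or the Rieske mutant cell line; inactive means the rest.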
assay: survival rescue of mitochondrial mutant cells in low glucose, primary screen, MELAS cybrids, Rieske KO mouse fibroblasts, CellTiter-Glo (AID 1508586); conditions: MELAS cybrid survival, CellTiter-Glo 48 h, stronger effect = higher value;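 further: test concentration not given here; z relative to plate mean and SD of compound and empty wells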

| Compound | z-score |
| --- | --- |
| CCC(C)C(=O)Nc1c(C(=O)OC)n(CC2CCCO2)c2ncc(NC3CCSC3)cc12 (centres undefined) | -0.0694 (inactive) |
| CC(C)CCN1C(=O)N(CC(N)=O)C(=O)C12CCN(Cc1nc3ccccc3s1)CC2 | -0.288 (inactive) |
| CCOC(=O)N1CCC(N2CCc3c(cc(-c4cccc(OC)c4OC)c(=O)n3CC3CC3)C2)CC1 | -0.362 (inactive) |
| COC1CN(Cc2cn(C)c3ccccc23)CC(=O)N(Cc2ccccc2)C1 (centres undefined) | -0.128 (inactive) |
| C[C@@H](NC(=O)N[C@H]1C[C@H]2C(=O)N[C@H](Cc3ccc(O)cc3)C(=O)N2C1)c1ccccc1 | -0.3 (inactive) |
| O=C(NCCn1ccnc1)c1cc(NCC2CC=CCC2)cc(S(=O)(=O)N2CCCC2)c1 (centres undefined) | -0.174 (inactive) |
| COC(=O)c1c(NC(=O)c2ccoc2)c2cc(NC(C)CSC)cnc2n1Cc1ccccc1 (centres undefined) | -1.27 (inactive) |
| Cc1nc(CN(C)C2CCc3c(c(C(=O)N(C)C)nn3CC3CCCCC3)C2)cs1 (centres undefined) | -0.264 (inactive) |
| CN1CCCC1CCNC(=O)c1cc(-c2ccccc2)cc(S(=O)(=O)N2CCSCC2)c1 (centres undefined) | -0.508 (inactive) |
| CCc1cc(C(=O)N2CC(=O)N(Cc3ccc(OC)cc3)CC(OCc3ccncc3)C2)n(C)n1 (centres undefined) | -0.128 (inactive) |
| CN(Cc1nc(-c2ccccc2)cs1)C1CCc2c(c(C(=O)N3CCSCC3)nn2C)C1 (centres undefined) | 0.0592 (inactive) |
| CC(C)NS(=O)(=O)c1cc(NC2CCCCC2)cc(C(=O)NC2Cc3ccccc3C2)c1 | -0.22 (inactive) |
| CC(C)CCNc1cc(C(=O)N[C@H]2CCCCNC2=O)cc(S(=O)(=O)NC(C)C)c1 | -0.205 (inactive) |
| COc1cccc(-c2cc3c(n(Cc4ccccn4)c2=O)CCN(C(=O)c2csc(C)n2)C3)c1 | -0.876 |
| COC(=O)c1c(NC(C)=O)c2cc(NCc3sccc3C)cnc2n1CC1CCCO1 (centres undefined) | 0.213 (inactive) |
| CC(C)CCNc1cc(C(=O)NCCCn2ccnc2)cc(S(=O)(=O)N2CCCC2)c1 | 0.646 (inactive) |
| COc1ccc(CCn2nc(C(=O)N(C)C)c3c2CCN(C(=O)c2csc4c2CCCC4)C3)cc1 | -0.0604 (inactive) |
| C[C@H](O)[C@H]1NC(=O)[C@@H]2C[C@H](NC(=O)Nc3cccc(F)c3)CN2C1=O | 0.0941 (inactive) |
| COc1ccccc1CNC1CCc2c(c(C(=O)N3CCc4ccccc4C3)nn2C)C1 (centres undefined) | -0.107 (inactive) |
| COc1ccc(C[C@@H]2NC(=O)[C@H]3CN(C(=O)Oc4ccc(Cl)cc4)CCN3C2=O)cc1 | -0.205 (inactive) |

| Compound | z-score |
| --- | --- |
| Cc1ccc(-c2cc(C(=O)N3CCSCC3)cc(S(=O)(=O)N3CCOCC3)c2)s1 | -0.321 (inactive) |
| Cc1noc(C)c1CC(=O)N1CCc2c(c(C(=O)N3CCOCC3)nn2CCCc2ccccc2)C1 | 0.975 (inactive) |
| COc1ccc(CN2C(=O)N(C)C3(CCN(Cc4nc(-c5ccccc5)cs4)CC3)C2=O)cc1 | -0.259 (inactive) |
| COc1cc(/C=C/CN2CC(=O)N(C(C)C)CC(OCc3noc(C)n3)C2)ccc1O (centres undefined) | -0.167 (inactive) |
| CC(C)Cn1nc(C(=O)N2CCCC2)c2c1CCC(NCCc1cccs1)C2 (centres undefined) | -0.0921 (inactive) |
| CN1CCCC1CCNC(=O)[C@H]1CNC[C@@H](COc2cccc(F)c2)C1 (some centres undefined) | -0.0942 (inactive) |
| CC(C)N1CC(OCc2ccc(F)cc2)CN(C(=O)c2ccc(C#CC(C)(C)O)o2)CC1=O (centres undefined) | -0.3 (inactive) |
| Cc1c(CN2CCc3c(c(C(=O)NC4CCCC4)nn3CC(C)C)C2)c(=O)n(-c2ccccc2)n1C | -0.389 (inactive) |
| O=C([C@@H]1C[C@H](CN2CCOCC2)CN(Cc2ccc3ccccc3c2)C1)N1CCCC1 | 1.59 (inactive) |
| CCOC(=O)c1nn(Cc2ccc(OC)cc2)c2c1CN(C(=O)CSc1ncccn1)CC2 | -0.668 (inactive) |
| Cc1ccc2c(CC(=O)N3CC(=O)N(CC(C)C)CC(OCc4ccccn4)C3)cc(=O)oc2c1 (centres undefined) | -0.0739 (inactive) |
| O=C(NCC1CCCO1)[C@@H]1C[C@H](CN2CCOCC2)CN(Cc2ccc3ccccc3c2)C1 (some centres undefined) | -0.349 (inactive) |
| CN(Cc1cscn1)C(=O)c1nn(CC2CC2)c2c1CN(C(=O)Cn1cnc3ccccc31)CC2 | 0.533 (inactive) |
| Cc1csc(-c2cc(C(=O)NCCCN3CCOCC3)cc(S(=O)(=O)N3CCOCC3)c2)c1 | -0.167 (inactive) |
| COC(=O)CCN1CC(OCc2ccncc2)CN(C(=O)Cc2c(F)cccc2Cl)CC1=O (centres undefined) | -0.399 (inactive) |
| Cn1nc(C(=O)N2CCCCC2)c2c1CCC(NCC1(c3ccccc3)CCOCC1)C2 (centres undefined) | 0.135 (inactive) |
| Cc1ccc(-c2cc(C(=O)NCC3CC3)cc(S(=O)(=O)N3CCOCC3)c2)s1 | -0.142 (inactive) |
| Cc1cc(-c2cc3c(n(C)c2=O)CCN(Cc2ccc(Sc4nncn4C)o2)C3)ccc1F | -0.56 (inactive) |
| C=CCn1nc(C(=O)N2CCCC2)c2c1CCC(NCc1ccccc1OC(F)(F)F)C2 (centres undefined) | 0.124 (inactive) |
